Among all 87,000 compounds or so, about 360 (0.41%) were called active. Cut-off read from the data, not from the text of the source: active = cytotoxicity above about 50%; inactive = the rest. Shown is part of a subset that was picked to be rich in actives.
Assay: HT1080 cell viability loss – fluorescence readout (AID 620);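 note: cells exposed to compound overnight then 4 h with Alamar Blue; 0% = vehicle DMSO and 100% = killing control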
Conditions: at 10 µM, hits give high values

Question: Which cytotoxicity does the source give for CCN(CC)c1ccc(NC(=O)c2c(OC)cccc2OC)c(C)c1 here?
Answer: -1.4% (inactive)

Question: For CCn1c(-c2ccco2)nc2ccccc21, which cytotoxicity is on record?
Answer: 6.1% (inactive)

Question: For CCN(CC)CC(=O)c1c[nH]c2ccccc12, which cytotoxicity is on record?
Answer: 3.6% (inactive)

Question: For Cc1csc(NC(=O)c2cc3c(s2)CCC3)n1, which cytotoxicity is on record?
Answer: 20.8% (inactive)

Question: For Cc1ccc2nc(SCC(=O)Nc3cc(C(F)(F)F)ccc3N3CCOCC3)[nH]c2c1, which cytotoxicity is on record?
Answer: 62.5% (active)

Question: Which cytotoxicity does the source give for COc1ccccc1-n1cnc2cc(NCc3ccco3)ccc21 here?
Answer: 59.5% (active)

Question: Which cytotoxicity does the source give for COc1ccccc1NC(=O)N1CCC(c2nc3cc(C)c(C)cc3[nH]2)CC1 here?
Answer: 72.8% (active)

Question: With COc1ccc(C(=O)Nc2nnc(C(F)(F)F)s2)cc1 as the compound, how does the cytotoxicity read?
Answer: 66.8% (active)

Question: Which cytotoxicity does the source give for Cc1c(C(=O)OCC2CCCO2)[nH]c2c1C(=O)CC(c1ccco1)C2 (centres undefined) here?
Answer: 52.9% (active)

Question: Which cytotoxicity does the source give for CC1=CCC(Cc2nc3ccccc3o2)C1(C)C (centres undefined) here?
Answer: 0.6% (inactive)

Question: With COc1ccc(C(=O)c2ccc(OC)c3cccc(O)c23)cc1OC as the compound, how does the cytotoxicity read?
Answer: -5.2% (inactive)

Question: For c1ccc(NCc2nnc3n2CCCCC3)cc1, which cytotoxicity is on record?
Answer: 1.8% (inactive)

Question: Which cytotoxicity does the source give for CCCOc1ccccc1C1CC(=O)NC2=C1C(=O)CCC2 (centres undefined) here?
Answer: 39.4% (inactive)

Question: With CCOc1ccc(C2=Nn3c(nnc3-c3ccc(OC)cc3)SC2)cc1 as the compound, how does the cytotoxicity read?
Answer: 38% (inactive)

Question: With CCn1ncc(C2=NOC(C(=O)NCC(C)C)C2)c1C (centres undefined) as the compound, how does the cytotoxicity read?
Answer: 1.4% (inactive)

Question: Which cytotoxicity does the source give for COc1ccc(C(N)=O)cc1N here?
Answer: 2.5% (inactive)

Question: For COC(=O)c1ccccc1NC(=O)CN(c1cc(OC)ccc1OC)S(C)(=O)=O, which cytotoxicity is on record?
Answer: -6.6% (inactive)

Question: Which cytotoxicity does the source give for COc1cc(C2CC(=O)c3c([nH]c(C(=O)OCCOC(C)C)c3C)C2)cc(OC)c1OC (centres undefined) here?
Answer: -1.3% (inactive)

Question: With COc1cc(C(=O)Nc2cccc3cccnc23)cc(OC)c1OC as the compound, how does the cytotoxicity read?
Answer: 5.4% (inactive)

Question: For CCCCCCc1ccc(-c2ncc(N)cn2)cc1, which cytotoxicity is on record?
Answer: 97.1% (active)

Question: With COC(=O)[C@@H]1C[C@@H]2CC[C@@H](O)C[C@@H]2N1Cc1ccc(Cl)cc1 as the compound, how does the cytotoxicity read?
Answer: 4.3% (inactive)

Question: For COc1ccc(-c2cn3cc(Cl)ccc3n2)cc1OC, which cytotoxicity is on record?
Answer: 98.8% (active)

Question: Which cytotoxicity does the source give for Cc1ccc(N=Nc2c(C)[nH][nH]c2=O)c(C)c1 here?
Answer: 1.8% (inactive)

Question: Which cytotoxicity does the source give for O=c1[nH]c(=O)n([C@H]2C[C@H](O)[C@@H](CO)O2)cc1F here?
Answer: 58.1% (active)

Question: Which cytotoxicity does the source give for Cc1cc(C(=O)CSc2nnc(-c3cccs3)n2Cc2ccccc2)c(C)n1C here?
Answer: 4.7% (inactive)

Question: Which cytotoxicity does the source give for CC1=NN(S(=O)(=O)c2ccc(F)cc2)C(=O)c2ccccc2O1 here?
Answer: 0.4% (inactive)

Question: With COC(=O)C1CC(=O)N(CCc2c[nH]c3ccccc23)C1 (centres undefined) as the compound, how does the cytotoxicity read?
Answer: 2.6% (inactive)

Question: With CCCOC(=O)c1[nH]c2c(c1C)C(=O)CC(c1ccc(OC)c(OC)c1)C2 (centres undefined) as the compound, how does the cytotoxicity read?
Answer: 7.2% (inactive)

Question: Which cytotoxicity does the source give for N#CCCCSc1nnc(-c2ccccn2)o1 here?
Answer: 0.3% (inactive)

Question: With COc1ccccc1NS(=O)(=O)c1cccs1 as the compound, how does the cytotoxicity read?
Answer: 8.9% (inactive)

Question: With CC1=CC(C)(C)N(S(=O)(=O)c2ccc(F)cc2)c2ccc(C)cc21 as the compound, how does the cytotoxicity read?
Answer: 61% (active)

Question: With COc1cccc(C2C(C(N)=O)=C(C)Nc3nc(CCCO)nn32)c1OC (centres undefined) as the compound, how does the cytotoxicity read?
Answer: 1% (inactive)

Question: For COc1ccc(S(=O)(=O)Nc2ccc(N(C)C(C)=O)cc2)cc1, which cytotoxicity is on record?
Answer: 4.3% (inactive)

Question: Which cytotoxicity does the source give for Cc1cc(C)cc(OC(=O)N2CCOCC2)c1 here?
Answer: 3.6% (inactive)

Question: For Cc1cc(NC(=O)c2ccco2)ccc1-n1cnnn1, which cytotoxicity is on record?
Answer: -8.1% (inactive)

Question: For CC(C)(C)C(=O)/C(=C\c1ccc([N+](=O)[O-])cc1)n1cncn1, which cytotoxicity is on record?
Answer: 89% (active)

Question: Which cytotoxicity does the source give for COc1ccc(C2C3=C(Nc4ncnn42)c2ccccc2CC3)cc1OC (centres undefined) here?
Answer: -2.9% (inactive)

Question: For CCOC(=O)/C(=C/Nc1ccccc1)[N+](=O)[O-], which cytotoxicity is on record?
Answer: -10.2% (inactive)

Question: Which cytotoxicity does the source give for Fc1ccc(-c2nnc(CN3CCN(c4ncc(C(F)(F)F)cc4Cl)CC3)o2)cc1 here?
Answer: -2.5% (inactive)

Question: With CO/N=C\C(=N\Nc1ccc(OC)cc1)C(=O)c1ccccc1 as the compound, how does the cytotoxicity read?
Answer: -0.7% (inactive)

Question: With COCCOC(=O)c1[nH]c2c(c1C)C(=O)CC(c1ccc(N(C)C)cc1)C2 (centres undefined) as the compound, how does the cytotoxicity read?
Answer: -0.7% (inactive)

Question: Which cytotoxicity does the source give for COc1ccc(OCCCC(=O)Nc2nncs2)cc1 here?
Answer: 8.3% (inactive)

Question: Which cytotoxicity does the source give for COc1ccc(S(=O)(=O)CCC(=O)NCCc2ccc(C)cc2)cc1 here?
Answer: -7.2% (inactive)

Question: For Nc1ccc(-c2nc3ccccc3[nH]2)cc1, which cytotoxicity is on record?
Answer: -3.5% (inactive)

Question: Which cytotoxicity does the source give for COCCNC(=O)C1(C)C=CCN1C(C)=O (centres undefined) here?
Answer: -17.3% (inactive)

Question: With O=C(NCCc1c[nH]c2ccccc12)c1cnc2sccn2c1=O as the compound, how does the cytotoxicity read?
Answer: -1.9% (inactive)

Question: With Cc1oc(-c2ccccc2F)nc1CS(=O)(=O)CC(=O)N1CCc2ccccc21 as the compound, how does the cytotoxicity read?
Answer: -3.2% (inactive)

Question: Which cytotoxicity does the source give for COc1ccc(C2CC(=O)c3c(C)nc(N4CCN(Cc5ccccc5)CC4)nc3C2)cc1OC (centres undefined) here?
Answer: -20.1% (inactive)

Question: With CSCC[C@H](Nc1ncnc2sc(C)c(C)c12)C(=O)O as the compound, how does the cytotoxicity read?
Answer: -6% (inactive)

Question: For CC(=O)Cc1nsc(NC(=O)C2Cc3ccccc3C(=O)O2)n1 (centres undefined), which cytotoxicity is on record?
Answer: -9.2% (inactive)

Question: With Cc1cccc(N(C)C(=O)COc2cc(=O)n(C)c3ccccc23)c1 as the compound, how does the cytotoxicity read?
Answer: 2% (inactive)

Question: Which cytotoxicity does the source give for Cc1nc2nc(SCC(=O)NCc3ccco3)nn2c(C)c1Cc1c(F)cccc1Cl here?
Answer: -13.6% (inactive)

Question: For CCC(C)(C)NC(=O)CN(C(=O)CCC(=O)Nc1cc(C)ccn1)c1ccc2c(c1)OCO2, which cytotoxicity is on record?
Answer: -1.1% (inactive)

Question: Which cytotoxicity does the source give for Cc1cccc(N(C(=O)Nc2ccccc2)C2=NCC(C)S2)c1 (centres undefined) here?
Answer: -2.6% (inactive)

Question: Which cytotoxicity does the source give for COC(=O)c1ccc(OC(=O)c2ccc(OCc3c(C)noc3C)c(OC)c2)cc1 here?
Answer: -2% (inactive)

Question: For COc1ccccc1N1CCN(c2ncnc3c2oc2ccccc23)CC1, which cytotoxicity is on record?
Answer: -2.5% (inactive)

Question: For Cc1c(C(=O)OCCOC(C)C)[nH]c2c1C(=O)CC(c1ccco1)C2 (centres undefined), which cytotoxicity is on record?
Answer: 66.2% (active)

Question: With CC(C)(C)c1cc(NCCCn2ccnc2)n2ncc(-c3ccc(Cl)cc3)c2n1 as the compound, how does the cytotoxicity read?
Answer: -4.9% (inactive)

Question: Which cytotoxicity does the source give for CCOC(=O)C1=C(C)NC2=C(C(=O)CC(c3cccs3)C2)C1c1cccs1 (centres undefined) here?
Answer: 5.7% (inactive)

Question: For COc1ccc(C(=O)Nc2ccc(N3CCOCC3)cc2)cc1OC, which cytotoxicity is on record?
Answer: -4.9% (inactive)

Question: With O=C(Nc1nccs1)c1ccc(S(=O)(=O)NCC2CCCCC2)cc1 as the compound, how does the cytotoxicity read?
Answer: -11.1% (inactive)

Question: With C=CCn1c(NC)cc(=O)n(C)c1=O as the compound, how does the cytotoxicity read?
Answer: 9.8% (inactive)

Question: For CCOc1cc(/C=N/n2cnnc2)cc(Br)c1O, which cytotoxicity is on record?
Answer: 0.3% (inactive)

Question: Which cytotoxicity does the source give for Cc1ccc2cc3c(N)c(C(=O)N4CCOCC4)sc3nc2c1 here?
Answer: 3.2% (inactive)
